# Measured values reported in PubChem BioAssay (NCATS).
# “And” between values parts separate entries of the source, which are not always exact repeats. Identical values can stand only once. Records with an inconclusive call do not appear. The source holds several records for some structures; these can differ, active in one and inactive in another. The source made the active and inactive calls. Unless noted, calls come from the whole dose curve; as a rule, active = well fitted curve in the direction sought with a large enough effect; inconclusive = small, poorly fitted or top-dose-only effect, or another doubt; inactive = no such curve, though single readings can be large; an effect the other way counts as inactive or inconclusive.
# Experiments:
# [1] = biological target: Peroxisome proliferator-activated receptor alpha (Homo sapiens) (UniProt Q07869); experiment: qHTS assay for small molecule agonists of the peroxisome proliferator-activated receptor alpha (PPARalpha) signaling pathway (AID 651778); conditions: PathHunter PPARalpha complementation, chemiluminescence, 6 h; max response: stronger effect = higher value; note: % of control where 0% means no effect
# Method in brief: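 Cells plated at 2,000/well and held overnight at 37 C, 5% CO2, then compound added by pin tool for 6 hr; after PathHunter detection reagent and 60 min at room temperature, chemiluminescence from enzyme complementation was read.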
# [2] = qHTS assay for small molecule agonists of the antioxidant response element (ARE) signaling pathway (AID 651741; active = well fitted activation curve with a large enough effect in the signal ratio; the % refers to the signal ratio; note: potency is the fitted concentration of half-maximal effect; for activation: % of control where 0% means no effect)
# Method in brief: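 Reporter: beta-lactamase under ARE, stably in HepG2. Exposure: 16 h, 37 C, compounds delivered in DMSO by pin tool after 5 h cell preincubation. Readout: FRET substrate fluorescence after 2 h at RT.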
# [3] = qHTS assay for small molecule activators of the p53 signaling pathway (AID 651743; active = well fitted activation curve with a large enough effect in the signal ratio, not every such curve was filed as active; the % refers to the signal ratio; note: potency is the fitted concentration of half-maximal effect; for activation: % of control where 0% means no effect); conditions: HCT-116 p53RE-bla, beta-lactamase FRET ratio, 16 h; activation: stronger effect = higher value
# Method in brief: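 Agonist-mode quantitative HTS in HCT-116 cells carrying a p53-response-element beta-lactamase reporter; 16 h compound treatment at 37 C, then FRET substrate loading for 2 h at room temperature and fluorescence read.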
# [4] = qHTS assay for small molecule activators of the nuclear factor-kappa B (NF-kB) signaling pathway (AID 651749; active = well fitted activation curve with a large enough effect in the signal ratio; the % refers to the signal ratio; note: % of control where 0% means no effect); conditions: NF-kB-bla ME-180 cells, beta-lactamase FRET ratio, 16 h; stronger effect = higher value
# Method in brief: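 Human ME-180 cervical cells with an NF-kB-bla construct; compounds added via 23 nL pin transfer, DMSO as vehicle; incubation 16 hr. Reporter activity measured by FRET disruption.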
# [5] = qHTS assay for small molecule disruptors of the mitochondrial membrane potential - 1 hr assay (AID 651754; calls by dose curve; note: nearly all actives have a fitted effect of over 35% in size; note: potency is the fitted concentration of half-maximal effect)
# Method in brief: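 Mitochondrial potential in living HepG2 cells after 1 hr compound treatment at 37C was read with Mito-MPS dye added for a further 30 min. Red aggregate and green monomer fluorescence were measured; loss of potential leaves dye as cytoplasmic monomers.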
# [6] = qHTS assay for small molecule disruptors of the mitochondrial membrane potential - 5 hr assay (AID 651755; calls by dose curve; note: nearly all actives have a fitted effect of over 40% in size; note: potency is the fitted concentration of half-maximal effect)
# Method in brief: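 Seed HepG2 overnight, add compound, incubate 5 hr at 37C and 5% CO2, stain 30 min with Mito-MPS, then measure monomer (490/535 nm) and aggregate (540/590 nm) fluorescence.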
# [7] = qHTS assay for environmental chemicals that activate the Aryl hydrocarbon Receptor (AhR) signaling pathway (AID 651777); conditions: 1A2-DRE human hepatoma cells, luciferase, 24 h; activation: stronger effect = higher value; note: % of control where 0% means no effect; nearly all actives have a fitted effect of over 15% in size
# Method in brief: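 Reporter gene assay: hepatoma cells with DRE/CYP1A2-luciferase, 24 hr compound incubation at 37 C, 5% CO2, luminescence after One-Glo (30 min, RT).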
# [8] = biological target: Nuclear receptor ROR-gamma (Homo sapiens) (UniProt P51449); experiment: qHTS assay for small molecule antagonists of the retinoid-related orphan receptor gamma (ROR-gamma) signaling pathway (AID 651802); note: nearly all actives have a fitted effect of over 60% in size; note: potency is the fitted concentration of half-maximal effect
# Method in brief: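 Luminescence (One-Glo, 30 min RT) measured 16 h after compound addition and doxycycline induction at 37C. Reporter: RORE-luciferase under TET-inducible ROR-gamma in CHO cells.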
# [9] = Cytotoxicity counterscreen for NFkB agonists and antagonists (AID 624476);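 note: cells exposed to compound for 48 hours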; note: potency is the fitted concentration of half-maximal effect
# [10] = qHTS Assay for Identification of Small Molecule Agonists for NFkB Signaling Pathway. (AID 624478);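 note: compounds tested together with TNF alpha at its EC50 of 10 pM; 0% is about no effect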
# Method in brief: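 Compounds were added with 10 pM TNF alpha (EC50 level) to ME-180 NFkB-bla cells in low-serum Opti-MEM and incubated 5 hrs at 37 C. Beta-lactamase FRET read-out used 405 nm excitation and 460 and 530 nm emission.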
# [11] = qHTS Assay for Identification of Small Molecule Antagonists for NFkB Signaling Pathway. (AID 624479; calls by dose curve;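 note: pathway stimulated with TNF alpha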; note: potency is the fitted concentration of half-maximal effect)
# [12] = Cell Proliferation Assay against the HBL1 Cell Line (AID 651646); conditions: HBL1 DLBCL cells; at 46.1 µM (top of the series);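 note: cells exposed to compound for 48 h before reading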
# Method in brief: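 After a 48 h incubation of 500 HBL1 cells/well in phenol red-free RPMI plus 5% FBS, relative luciferase units from CellTiter-Glo gave percent activity against DMSO and 9.2 uM bortezomib (final) controls.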
# [13] = Cell Proliferation Assay against the TMD8 Cell Line (Caspase readout at 8 hrs) (AID 651713); note: potency is the fitted concentration of half-maximal effect
# Method in brief: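 Apoptosis read-out: Caspase-Glo luminescence after 8 h compound exposure of TMD8 lymphoma cells at 37C, 5% CO2. Signals were normalized as percent activity between DMSO and bortezomib (9.2 uM final) controls.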
# [14] = biological target: Tyrosine-protein kinase Yes (Homo sapiens) (UniProt P07947); experiment: qHTS for small molecule inhibitors of Yes1 kinase: Primary Screen (AID 686947); note: nearly all actives have a fitted effect of over 60% in size; note: potency is the fitted concentration of half-maximal effect
# Method in brief: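 ADP-Glo luminescence reports ADP formed by 4 nM Yes1 phosphorylating poly(E4Y) (0.3 mg/mL) with 0.1 mM ATP for 60 min at room temperature, following 20 min compound preincubation; normalised between DMSO wells with and without enzyme.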
# [15] = qHTS for small molecule inhibitors of Yes1 kinase: Counter Assay (AID 686950);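 note: no kinase present so only ADP-Glo detection of a fixed ADP amount is tested; luminescence from ADP-Glo reporting ADP in a fixed ATP and ADP mixture; 0% = DMSO wells with ATP plus ADP and -100% = ATP-only wells without ADP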
# Method in brief: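 Measuring interference with ADP-Glo, the assay ran 60 min at room temperature on an ATP/ADP mix lacking enzyme. Values were normalized to ATP-plus-ADP (maximum) and ATP-only (minimum) DMSO controls.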
# [16] = biological target: Arylsulfatase A (Homo sapiens) (UniProt P15289); experiment: qHTS screen for enhancers of Arylsulfatase A (ASA1): LOPAC Validation Assay (AID 720538); note: potency is the fitted concentration of half-maximal effect
# Method in brief: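 First, ASA-I179S fibroblasts from an MLD patient adhered for 6 hrs. Next, compounds were added for 48h. Then pNCS substrate (0.5mM final) with lysis buffer reacted 14h at room temperature before NaOH stop and fluorescence measurement.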
# [17] = Cell Proliferation Assay against the TMD8 Cell Line (Caspase readout at 16 hrs) (AID 651712); note: potency is the fitted concentration of half-maximal effect
# Method in brief: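 16 h, 37 °C, TMD8 (500 cells/well), RPMI/5% FBS no phenol red; Caspase-Glo 3/7, 15 min RT, luminescence; %act: DMSO 0, bortezomib 9.2 uM final 100.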
# [18] = qHTS assay to identify small molecules that stimulate interleukin-8 (IL-8) secretion (AID 651758; active = well fitted activation curve with a large enough effect in the signal ratio; the % refers to the signal ratio; note: 0% is about no effect)
# Method in brief: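 Quantitative HTS in THP-1 monocytic cells at 2000 cells per well, with 16 hrs compound incubation at 37 C. IL-8 in the medium was then quantified by HTRF immunoassay, read after 1-3 hrs at room temperature.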
# Sequence of Arylsulfatase A (Homo sapiens) (P15289 whole entry, looked up): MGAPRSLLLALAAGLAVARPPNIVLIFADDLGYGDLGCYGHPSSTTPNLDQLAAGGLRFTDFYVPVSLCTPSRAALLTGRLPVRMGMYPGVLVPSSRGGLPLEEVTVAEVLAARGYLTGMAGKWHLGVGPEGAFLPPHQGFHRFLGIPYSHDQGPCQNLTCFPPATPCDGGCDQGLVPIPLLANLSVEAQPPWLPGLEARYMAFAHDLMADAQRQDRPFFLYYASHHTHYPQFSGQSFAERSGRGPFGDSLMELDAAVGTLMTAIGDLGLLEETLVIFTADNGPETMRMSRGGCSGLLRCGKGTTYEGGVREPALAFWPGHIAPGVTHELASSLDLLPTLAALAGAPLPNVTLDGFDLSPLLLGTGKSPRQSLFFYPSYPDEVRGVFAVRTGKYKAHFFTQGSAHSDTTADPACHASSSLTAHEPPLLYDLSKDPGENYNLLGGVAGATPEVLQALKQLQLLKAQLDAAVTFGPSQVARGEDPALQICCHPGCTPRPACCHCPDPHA
# Sequence of Tyrosine-protein kinase Yes (Homo sapiens) (P07947 whole entry, looked up): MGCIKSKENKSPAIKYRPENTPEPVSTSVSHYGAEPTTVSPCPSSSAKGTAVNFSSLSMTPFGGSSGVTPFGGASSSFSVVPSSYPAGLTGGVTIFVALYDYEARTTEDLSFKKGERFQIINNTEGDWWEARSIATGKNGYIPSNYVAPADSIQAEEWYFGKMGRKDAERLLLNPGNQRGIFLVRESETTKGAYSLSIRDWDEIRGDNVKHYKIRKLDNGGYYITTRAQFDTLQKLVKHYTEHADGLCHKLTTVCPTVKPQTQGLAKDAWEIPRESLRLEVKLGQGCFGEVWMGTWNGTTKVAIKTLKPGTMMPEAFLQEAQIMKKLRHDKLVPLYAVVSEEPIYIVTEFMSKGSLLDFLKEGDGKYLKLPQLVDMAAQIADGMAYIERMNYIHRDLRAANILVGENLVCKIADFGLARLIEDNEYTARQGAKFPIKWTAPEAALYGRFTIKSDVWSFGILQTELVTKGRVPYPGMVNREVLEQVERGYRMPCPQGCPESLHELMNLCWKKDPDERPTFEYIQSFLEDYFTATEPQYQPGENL
# Sequence of Peroxisome proliferator-activated receptor alpha (Homo sapiens) (Q07869 whole entry, looked up): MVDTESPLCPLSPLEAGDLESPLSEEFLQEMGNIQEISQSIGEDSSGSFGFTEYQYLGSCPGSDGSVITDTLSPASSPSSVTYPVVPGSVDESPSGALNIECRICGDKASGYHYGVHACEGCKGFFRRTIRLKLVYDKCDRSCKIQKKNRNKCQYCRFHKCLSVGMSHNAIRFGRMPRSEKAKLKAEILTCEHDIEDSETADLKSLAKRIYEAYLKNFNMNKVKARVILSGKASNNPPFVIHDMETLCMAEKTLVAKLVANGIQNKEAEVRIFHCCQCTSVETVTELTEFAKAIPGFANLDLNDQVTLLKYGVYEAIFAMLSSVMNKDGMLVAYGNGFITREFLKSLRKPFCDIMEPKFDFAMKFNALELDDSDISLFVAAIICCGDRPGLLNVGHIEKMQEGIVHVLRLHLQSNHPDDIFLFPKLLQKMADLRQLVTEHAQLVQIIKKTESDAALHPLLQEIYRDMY
# Sequence of Nuclear receptor ROR-gamma (Homo sapiens) (P51449 whole entry, looked up): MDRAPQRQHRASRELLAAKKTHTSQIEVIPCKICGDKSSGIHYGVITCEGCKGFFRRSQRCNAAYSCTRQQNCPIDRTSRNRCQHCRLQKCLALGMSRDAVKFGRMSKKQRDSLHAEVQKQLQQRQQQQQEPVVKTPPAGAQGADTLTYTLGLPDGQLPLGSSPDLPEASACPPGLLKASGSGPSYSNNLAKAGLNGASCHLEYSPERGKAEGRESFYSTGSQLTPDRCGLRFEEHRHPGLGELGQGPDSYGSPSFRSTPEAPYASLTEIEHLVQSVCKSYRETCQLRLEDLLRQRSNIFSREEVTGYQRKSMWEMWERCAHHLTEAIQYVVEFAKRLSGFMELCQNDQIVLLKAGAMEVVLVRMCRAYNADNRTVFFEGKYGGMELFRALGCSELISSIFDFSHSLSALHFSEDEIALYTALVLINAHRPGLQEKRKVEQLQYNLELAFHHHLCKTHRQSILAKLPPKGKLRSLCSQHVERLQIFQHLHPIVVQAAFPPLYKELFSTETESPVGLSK
smiles,measurement,setting,value
Clc1ccc(COC(Cn2ccnc2)c2ccc(Cl)cc2Cl)cc1 (centres undefined),max response,[1],-5.88% (inactive)
CCOP(=S)(OCC)Oc1cc(C)nc(C(C)C)n1,Potency,[2],inactive
same,activation,[3],-0.592% (inactive) and 3.54% (inactive)
same,activation,[4],-0.534% (inactive) and -0.189% (inactive)
same,Potency,[5],inactive
same,Potency,[6],inactive
same,activation,[7],1.79% (inactive) and 0.131% (inactive)
same,max response,[1],-5.15% (inactive) and -1.07% (inactive)
same,Potency,[8],inactive
CC(C)C(=O)Nc1ccc([N+](=O)[O-])c(C(F)(F)F)c1,Potency,[2],61.1 µM (active) and 66.8 µM (active)
same,Potency,[5],42.2 µM (active)
same,Potency,[6],42.2 µM (active)
same,Potency,[8],23.7 µM (active)
Oc1cc(Cl)ccc1Oc1ccc(Cl)cc1Cl,Potency,[2],54.5 µM (active)
same,activation,[4],2.77% (inactive)
same,max response,[1],13.1% (inactive)
C[C@@H]1[C@@H](C(=O)C[C@H]2O[C@@H]3O[C@]4(C)CC[C@@H]5[C@H](C)CC[C@@H]([C@H]2C)[C@@]35OO4)O[C@@H]2O[C@]3(C)CC[C@H]4[C@H](C)CC[C@@H]1[C@@]24OO3,Potency,[9],inactive
same,outcome,[10],inactive
same,Potency,[11],inactive
same,"viability, percent of control",[12],21.3%
same,Potency,[13],inactive
same,Potency,[14],inactive
same,outcome,[15],inactive
O=C(O)C(=O)c1cn(Cc2ccccc2)c2ccc(-c3ccc(OC(F)(F)F)cc3)cc12,Potency,[9],18.7 µM (active)
same,outcome,[10],inactive
same,Potency,[11],16.8 µM (active)
same,"viability, percent of control",[12],68.4%
same,Potency,[13],inactive
same,outcome,[15],inactive
Cc1cc2c(C(C)C)c(O)c(O)c(C=O)c2c(O)c1-c1c(C)cc2c(C(C)C)c(O)c(O)c(C=O)c2c1O,Potency,[9],4.69 µM (active)
same,Potency,[11],5.95 µM (active)
same,Potency,[14],30.7 µM (active)
same,Potency,[16],19 µM (active)
CN(C)CCN(C)CCc1ccc(Cl)c(Cl)c1,Potency,[9],inactive
same,outcome,[10],inactive
same,"viability, percent of control",[12],73.4%
same,Potency,[17],inactive
same,Potency,[13],inactive
same,Potency,[14],inactive
same,outcome,[15],inactive
Oc1cccc2cccnc12,Potency,[2],37.6 µM (active) and 66.8 µM (active)
same,activation,[3],-0.845% (inactive) and 2.31% (inactive)
same,Potency,[18],inactive
same,activation,[7],0.681% (inactive) and 3.98% (inactive)
same,max response,[1],-5% (inactive) and -2.57% (inactive)
same,Potency,[8],inactive and 3.35 µM (active)
CO[C@@H](C(=O)N1Cc2[nH]nc(NC(=O)c3ccc(N4CCN(C)CC4)cc3)c2C1)c1ccccc1,Potency,[11],11.9 µM (active)
same,"viability, percent of control",[12],77.1%
same,Potency,[17],13.2 µM (active)
same,Potency,[13],16.6 µM (active)
Oc1ccccc1-c1ccccc1,Potency,[2],54.5 µM (active) and 398 µM (active) and 30.6 µM (active)
same,activation,[3],-2.94% (inactive) and -3.63% (inactive) and -0.39% (inactive)
same,Potency,[18],inactive
same,activation,[7],0.277% (inactive) [middle of 4 runs]
same,max response,[1],-2.25% (inactive) and -0.4% (inactive) and 12.1% (inactive)
same,Potency,[8],inactive
O=NN(CCCl)C(=O)NCCCl,Potency,[16],inactive
Cc1sc2c(c1C)C(c1ccc(Cl)cc1)=N[C@@H](CC(=O)OC(C)(C)C)c1nnc(C)n1-2,Potency,[9],inactive
same,outcome,[10],inactive
same,"viability, percent of control",[12],13.5%
same,Potency,[17],0.469 µM (active)
same,Potency,[13],23.5 µM (active)
same,Potency,[14],inactive
same,outcome,[15],inactive
C[C@]12CC[C@@H]3c4ccc(O)cc4C[C@@H](CCCCCCCCCS(=O)CCCC(F)(F)C(F)(F)F)[C@H]3[C@@H]1CC[C@@H]2O (some centres undefined),Potency,[16],inactive
COc1cc([C@@H]2c3cc4c(cc3[C@H](O)[C@H]3COC(=O)[C@H]23)OCO4)cc(OC)c1OC,Potency,[9],inactive
same,Potency,[17],0.0037 µM (active)
COc1cc(Nc2c(C#N)cnc3cc(OCCCN4CCN(C)CC4)c(OC)cc23)c(Cl)cc1Cl,Potency,[13],20.9 µM (active)
Oc1ccc(Cl)cc1Cc1ccccc1,Potency,[2],54.5 µM (active) and 42.2 µM (active)
same,activation,[3],-3.88% (inactive) and -4.49% (inactive)
same,activation,[4],-0.62% (inactive) and 0.873% (inactive)
same,Potency,[5],18.8 µM (active)
same,Potency,[6],21.1 µM (active)
same,activation,[7],0.74% (inactive) and 2.47% (inactive)
same,max response,[1],14% (inactive) and 4.54% (inactive)
N[C@@H](Cc1ccc(N(CCCl)CCCl)cc1)C(=O)O,Potency,[2],54.5 µM (active) and 42.2 µM (active)
same,Potency,[3],39.8 µM (active) and 25.1 µM (active)
same,activation,[4],3.45% (inactive) and -0.304% (inactive)
same,Potency,[5],inactive
same,Potency,[6],inactive
same,activation,[7],3.17% (inactive) and 3.79% (inactive)
same,max response,[1],-0.479% (inactive) and -0.609% (inactive)
same,Potency,[8],26.6 µM (active)
COc1ccc(Cc2nccc3cc(OC)c(OC)cc23)cc1OC,Potency,[16],inactive
CC1=C2C[C@@H]3[C@@H](CC=C4C[C@@H](O)CC[C@@]43C)[C@@H]2CC[C@]12O[C@H]1C[C@H](C)CN[C@H]1[C@H]2C,Potency,[9],inactive
same,outcome,[10],inactive
same,"viability, percent of control",[12],69.1%
same,Potency,[14],inactive
same,outcome,[15],inactive
